Test results as given in PubChem BioAssay (Tox21).
Records with an inconclusive call do not appear. Where a call stands in place of a potency, no number is given. Unmarked numbers belong to inactive results. The source made the active and inactive calls. The call rests on the fitted dose curve; in most records, active means well fitted cell-killing curve with a large enough effect in the repeat runs; inconclusive means weak or mixed curves, or effect the other way; inactive means flat fitted curve, though single readings scatter.

Experiment: qHTS assay to identify small molecule agonists of the sonic hedgehog signaling (Shh) pathway - cell viability counter screen (AID 1259366); further: nearly all actives have a fitted effect of over 50% in size
Conditions: NIH/3T3 Gli1-Luc viability, CellTiter-Fluor, 24 h; series mostly up to 92.4 µM
Description: National Center for Advancing Translational Sciences [NCATS]
NIH Chemical Genomics Center [NCGC]
U.S. Environmental Protection Agency [EPA]
National Institutes of Environmental Health Sciences [NIEHS]
National Toxicology Program [NTP]
U.S. Food and Drug Administration [FDA]
The sonic hedgehog (Shh) pathway is essential for normal embryonic development. Dysregulation of the Shh pathway can cause severe developmental defects in organs. Therefore chemicals that interfere with the pathway are potential developmental toxicants. A cell line designated 3T3Gli1-Luc (DMB/OARSA/CFSAN/FDA, Laurel, MD), a NIH/3T3 derived clone containing stably integrated Gli1-Luc reporter is used to detect chemical interference of the Shh pathway, by changes in the expression of the firefly Luc gene under the control of the Gli1 transcriptional response element. This cell line was used to screen Tox21 libraries for identifying and prioritizing the potential developmental toxicants that interfere Shh pathway. The cytotoxicity of the compounds was tested in parallel by measuring the cell viability using CellTiter-Fluor assay system (Promega, Madison, WI) in the same wells.
Tox21 Assay Protocol Summary:
3T3 Gli1-Luc cells were dispensed at 2,000 per well in 5uL of culture medium into white solid bottom 1536-well plates (Greiner Bio-One, Monroe, NC) using a Multidrop Combi (Thermo Scientific, Waltham, MA) dispenser. The assay plates were incubated at 37 C and 5% CO2 for 4hr, and then 23nL of compounds dissolved in DMSO and positive control were transferred using a Pintool station (Wako, San Diego, CA). The assay plates were incubated at 37C and 5% CO2 for 24hr. For viability read, after 23hr of compound treatment, 1uL of CellTiter-Fluor reagent (Promega Corporation, Madison, WI) was added to each well of the assay plates using Flying Reagent Dispenser (FRD, Aurora Discovery, San Diego, CA) and incubated the assay plates at 37C for 1hr. The fluorescence signal was quantified using a ViewLux plate reader (Perkin Elmer, Shelton, CT).
Potency means the concentration at half of the fitted maximal effect.

| Structure (SMILES) | Potency | viability change, negative = cytotoxic |
| --- | --- | --- |
| O=C(Nc1ccccc1)Nc1ccccc1 | inactive | – |
| CCOCCn1c(C2CCN(CCc3ccc(C(C)(C)C(=O)O)cc3)CC2)nc2ccccc21 | inactive | – |
| COC(=O)c1cc(S(N)(=O)=O)ccc1OC | inactive | – |
| NC(=O)Nc1ccc(Cl)cc1 | inactive | – |
| CC(CCO)CCc1ccccc1 (stereo not given) | inactive | – |
| CCC(C(=O)OCCN(CC)CC)c1ccccc1 (stereo not given) | inactive | – |
| CC1(C)C2=CCCC(C)(C)[C@]23CC[C@H]1C3 | inactive | – |
| CNC(=S)NC | inactive | – |
| Nc1c(I)cc(I)c(C(=O)N(CCC(=O)O)c2ccccc2)c1I | inactive | – |
| COc1cc2[nH]c(=O)[nH]c(=O)c2cc1OC | inactive | – |
| C=CC(=O)NCOCC(C)C | inactive | – |
| CCOc1cc(N)c(Cl)cc1C(=O)NCC1CN(Cc2ccc(F)cc2)CCO1 (stereo not given) | inactive | – |
| O=C(O)c1c(O)c(-c2ccccc2)nc2ccccc12 | inactive | – |
| CC(=O)CC(c1ccc([N+](=O)[O-])cc1)c1c(O)c2ccccc2oc1=O (stereo not given) | inactive | – |
| Cc1nc2ccccn2c(=O)c1CCN1CCC(C(=O)c2ccc(F)cc2)CC1 | inactive | – |
| CCCCC(=O)O[C@]1(C(=O)CO)CC[C@H]2[C@@H]3CCC4=CC(=O)CC[C@]4(C)[C@H]3[C@@H](O)C[C@@]21C | inactive | – |
| COC(=O)CC(=O)C(C)(C)C | inactive | – |
| CC[C@@H]([C@H](C)O)n1ncn(-c2ccc(N3CCN(c4ccc(OC[C@@H]5CO[C@@](Cn6cncn6)(c6ccc(F)cc6F)C5)cc4)CC3)cc2)c1=O | inactive | – |
| O=Cc1c(Cl)cccc1Cl | inactive | – |
| Cc1nc2ccccc2s1 | inactive | – |

| Structure (SMILES) | Potency | viability change, negative = cytotoxic |
| --- | --- | --- |
| CCC(C)=O | inactive | – |
| c1cnc2c(n1)CCCC2 | inactive | – |
| CN1C(=O)CC(C)(c2ccccc2)C1=O (stereo not given) | inactive | – |
| CN1CCN(CCCN2c3ccccc3Sc3ccc(S(=O)(=O)N(C)C)cc32)CC1 | 11.9 µM (active) | – |
| CN(C)C(=O)Nc1ccc(Oc2ccc(Cl)cc2)cc1 | inactive | – |
| CC[C@H](NC(=O)c1cc(F)ccc1NS(=O)(=O)c1cccc2cccnc12)c1ccccc1 | inactive | – |
| CC1CC(=O)NN=C1c1ccc(NCC(C)(C)NCC(O)COc2cc(Cl)ccc2C#N)cc1 (stereo not given) | inactive | – |
| Nc1ccc(S(=O)(=O)O)cc1 | inactive | – |
| COc1ccc(C(=O)c2cccc(O)c2)c(OC)c1 | inactive | – |
| OC(CCCN1CCCCC1)(c1ccccc1)c1ccccc1 | inactive | – |
| O=[N+]([O-])c1cccc(S(=O)(=O)NCCNS(=O)(=O)c2cccc([N+](=O)[O-])c2)c1 | inactive | – |
| CC(=O)OCC(=O)[C@@]12OC(C)(C)O[C@@H]1C[C@H]1[C@@H]3C[C@H](F)C4=CC(=O)C=C[C@]4(C)[C@@]3(F)[C@@H](O)C[C@@]12C | inactive | – |
| OCC1CC=CCC1 (stereo not given) | inactive | – |
| CC(C)CCCC(=O)O | inactive | – |
| CC1(C)O[C@@H]2C[C@H]3[C@@H]4CCC5=CC(=O)C=C[C@]5(C)[C@H]4[C@@H](O)C[C@]3(C)[C@]2(C(=O)CO)O1 | inactive | – |
| CC(C)C(=O)O | inactive | – |
| O=C(N[C@@H](c1ccccc1)[C@@H]1CCCCN1)c1cccc(C(F)(F)F)c1Cl | 30.6 µM (active) | – |
| CO[C@H]1C=CO[C@@]2(C)Oc3c(C)c(O)c4c(O)c(c5c(c4c3C2=O)=NC2(CCN(CC(C)C)CC2)N=5)NC(=O)/C(C)=C\C=C/[C@H](C)[C@H](O)[C@@H](C)[C@@H](O)[C@@H](C)[C@H](OC(C)=O)[C@@H]1C | 26.7 µM (active) | – |
| COC(=O)c1cc(Cl)ccc1NS(=O)(=O)C(F)(F)F | inactive | – |
| CN1CCN(c2c(F)cc3c(=O)c(C(=O)O)cn4c3c2OCN4C)CC1 | – | 2.32% [at 19 µM] |
